Several values for one entry are separate records, joined by “and”; a condition that tells them apart may be missing. Equal values may be shown once. Activity calls are given as the source filed them. Unless noted, the call rests on the fitted dose curve; in most records, active means well fitted curve in the direction sought with a large enough effect in the repeat runs; inconclusive means weak or mixed curves; inactive means no such curve, though single readings can be large; an effect the other way counts as inactive or inconclusive.
What was measured:
[1] = qHTS assay to identify small molecule antagonists of the thyroid receptor (TR) signaling pathway - cell viability counter screen (AID 743064); further: nearly all actives have a fitted effect of over 50% in size; further: potency means the concentration at half of the fitted maximal effect
In short: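 In-well cytotoxicity read by CellTiter-Fluor (30 min, 37 C) following 23.5 h exposure of GH3 cells bearing a TRE-luciferase sensor. Compounds were added alongside 1 nM (final) T3 to drive TR transactivation.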

[2] = qHTS assay to identify small molecule antagonists of the thyroid receptor (TR) signaling pathway (AID 743065); further: nearly all actives have a fitted effect of over 55% in size; further: potency means the concentration at half of the fitted maximal effect
In short: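 GH3.TRE-Luc rat pituitary cells (two TREs driving luciferase) were dosed with compound, then stimulated with 1 nM T3 (final) for 23.5 h at 37 C. ONE-Glo luminescence was the read-out, with CellTiter-Fluor fluorescence as the cytotoxicity counter-screen.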

[3] = test system: thyroid hormone receptor (rat, GH3 cells); assay: qHTS assay to identify small molecule agonists of the thyroid receptor (TR) signaling pathway (AID 743066; calls by dose curve)
[4] = target: Estrogen receptor (Homo sapiens) (UniProt P03372); assay: qHTS assay to identify small molecule agonists of the estrogen receptor alpha (ER-alpha) signaling pathway (AID 743075; calls by dose curve; further: potency means the concentration at half of the fitted maximal effect)
[5] = target: Estrogen receptor (Homo sapiens) (UniProt P03372); assay: qHTS assay to identify small molecule agonists of the estrogen receptor alpha (ER-alpha) signaling pathway using the BG1 cell line (AID 743079); settings: BG1Luc4E2 cells, ERE-luciferase agonist, 22 h; activation: at 70.3 µM (top of the series); further: nearly all actives have a fitted effect of over 20% in size; further: potency means the concentration at half of the fitted maximal effect
[6] = qHTS assay to identify small molecule antagonists of the estrogen receptor alpha (ER-alpha) signaling pathway using the BG1 cell line (AID 743080; calls by dose curve;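 further: BG1 cells stimulated with 17beta-estradiol alongside compound; nearly all actives have a fitted effect of over 25% in size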; further: potency means the concentration at half of the fitted maximal effect); settings: BG1Luc4E2 ERE-luciferase antagonist mode, luminescence; activity change, negative = inhibition: at 70.3 µM (top of the series)
In short: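 Luminescence from a 4×ERE-luciferase reporter in BG1-Luc-4E2 cells served as read-out. Cells, pre-cultured 5 days in stripped-serum phenol-red-free medium, were exposed to compound with 17beta-estradiol co-stimulation for 21.5 h at 37 C.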

[7] = qHTS assay to identify small molecule antagonists of the estrogen receptor alpha (ER-alpha) signaling pathway using the BG1 cell line - cell viability counter screen (AID 743081);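 further: compound given together with 17beta-estradiol as the ER stimulus; nearly all actives have a fitted effect of over 45% in size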; further: potency means the concentration at half of the fitted maximal effect
Aromatase (Homo sapiens) = Aromatase (Homo sapiens) (UniProt P11511); assay: qHTS assay to identify aromatase inhibitors (AID 743083); further: nearly all actives have a fitted effect of over 55% in size; further: potency means the concentration at half of the fitted maximal effect
[8] = qHTS assay to identify small molecule antagonists of the estrogen receptor alpha (ER-alpha) signaling pathway - cell viability counter screen (AID 743074; calls by dose curve; further: nearly all actives have a fitted effect of over 45% in size; further: potency means the concentration at half of the fitted maximal effect)
[9] = target: Estrogen receptor (Homo sapiens) (UniProt P03372); assay: qHTS assay to identify small molecule antagonists of the estrogen receptor alpha (ER-alpha) signaling pathway (AID 743069; active means well fitted curve in the direction sought with a large enough effect in the signal ratio in the repeat runs, not every such curve was filed as active; inconclusive means weak or mixed curves, or effect the other way; inactive means no such curve, though single readings can be large or run the other way; the % refers to the signal ratio; further: potency means the concentration at half of the fitted maximal effect)
In short: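 In this cell-based reporter format, GripTite HEK293 cells harbouring ER-alpha-UAS-bla were grown overnight with 2% charcoal-stripped FBS, dosed with DMSO-dissolved compounds, then challenged with 17beta-estradiol. After 18 hr at 37C, beta-lactamase activity was detected by FRET fluorescence.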

Measured: Potency

Chain of Estrogen receptor (Homo sapiens) (P03372 whole entry, looked up): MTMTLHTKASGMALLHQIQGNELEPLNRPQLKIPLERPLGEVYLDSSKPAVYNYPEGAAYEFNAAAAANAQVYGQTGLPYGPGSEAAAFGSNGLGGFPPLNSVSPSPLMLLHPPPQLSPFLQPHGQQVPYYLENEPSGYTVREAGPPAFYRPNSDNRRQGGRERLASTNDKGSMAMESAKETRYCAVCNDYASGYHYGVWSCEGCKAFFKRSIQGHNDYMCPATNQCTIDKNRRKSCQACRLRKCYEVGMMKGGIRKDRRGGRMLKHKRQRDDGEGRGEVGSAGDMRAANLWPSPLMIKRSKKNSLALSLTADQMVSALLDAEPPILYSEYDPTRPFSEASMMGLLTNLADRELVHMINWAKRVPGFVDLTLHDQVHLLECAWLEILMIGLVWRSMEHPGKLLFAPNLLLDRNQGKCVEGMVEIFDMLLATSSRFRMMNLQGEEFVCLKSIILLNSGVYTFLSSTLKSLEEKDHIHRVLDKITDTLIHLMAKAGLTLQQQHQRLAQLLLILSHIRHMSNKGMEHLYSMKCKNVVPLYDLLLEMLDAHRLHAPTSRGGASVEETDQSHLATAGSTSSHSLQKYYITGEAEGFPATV
Chain of Aromatase (Homo sapiens) (P11511 whole entry, looked up): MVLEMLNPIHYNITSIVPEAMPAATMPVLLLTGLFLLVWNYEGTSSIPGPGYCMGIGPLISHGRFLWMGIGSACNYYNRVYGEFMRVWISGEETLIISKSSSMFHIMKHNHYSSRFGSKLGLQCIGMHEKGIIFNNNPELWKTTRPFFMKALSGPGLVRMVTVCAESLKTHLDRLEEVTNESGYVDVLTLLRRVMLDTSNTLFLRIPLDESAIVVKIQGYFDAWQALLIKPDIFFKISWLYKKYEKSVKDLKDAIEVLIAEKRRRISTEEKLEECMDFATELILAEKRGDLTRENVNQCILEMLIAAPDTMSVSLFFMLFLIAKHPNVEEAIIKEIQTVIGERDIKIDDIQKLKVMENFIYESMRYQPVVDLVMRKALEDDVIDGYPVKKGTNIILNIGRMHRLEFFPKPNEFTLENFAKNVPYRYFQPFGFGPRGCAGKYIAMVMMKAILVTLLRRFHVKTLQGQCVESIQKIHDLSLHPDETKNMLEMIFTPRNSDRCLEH

Cc1ccc2ccc3cccc4ccc1c2c34
not listed: [8] | [9]
inactive: all other assays above

O=C1c2c(O)ccc(O)c2C(=O)c2c(NCCNCCO)ccc(NCCNCCO)c21
inactive: [3] | [8] | [7]
active: [1] 0.569 µM | [2] 0.507 µM | Aromatase (Homo sapiens) 9.02 µM

Cc1c(C(=O)O)cccc1[N+](=O)[O-]
inactive: [1] | [2] | [3] | [8] | [7] | Aromatase (Homo sapiens)

C/C=C/C(=O)Oc1c(CCCCCC(C)C)cc([N+](=O)[O-])cc1[N+](=O)[O-]
active: [1] 12.2 µM | [2] 3.86 µM | [9] 4.9 µM [inconclusive] | Aromatase (Homo sapiens) 15.4 µM
inactive: [3]

CCCCCCOc1ccc(O)cc1
active: [1] 12.2 µM | [2] 6.86 µM | [5] 8.63 µM
inactive: [3] | [4] | [7]

COC(=O)[C@]1(C)CCC[C@@]2(C)[C@H]1CC=C1C=C(C(C)C)CC[C@@H]12
inactive: [3] | [8] | [7]
active: [1] 48.6 µM | [2] 43.3 µM

Cc1cc(Nc2ccc(O)cc2)ccc1N
active: [1] 12.1 µM | [2] 7.66 µM | [7] 54.2 µM | Aromatase (Homo sapiens) 27.2 µM
inactive: [3] | [8]

CN(C)c1ccc(N=Nc2ccccc2C(=O)O)cc1
active: [1] 15.4 µM | [2] 9.69 µM | Aromatase (Homo sapiens) 54.5 µM
inactive: [3] | [4] | [6]

O=C1c2c(O)ccc([N+](=O)[O-])c2C(=O)c2c([N+](=O)[O-])ccc(O)c21
active: [1] 6.8 µM | [2] 6.8 µM | [8] 38.5 µM | [7] 30.4 µM | Aromatase (Homo sapiens) 6.06 µM
inactive: [3]

CCCCCCCCCCCCCOP(=O)(O)O
not listed: Aromatase (Homo sapiens) | [9]
inactive: all other assays above

O=C(O)CC(=O)O
inactive: [1] | [2] | [3] | [8] | [7] | Aromatase (Homo sapiens)

CN(C)CCCN1c2ccccc2CCc2ccccc21
inactive: [3] | [8] | [7] | Aromatase (Homo sapiens)
active: [1] 5.96 µM | [2] 23.7 µM

O=C(O)CCCCCCC(=O)O
inactive: [1] | [2] | [3] | [8] | [7] | Aromatase (Homo sapiens)

C=CCCCCCCC=C
inactive: [1] | [2] | [3] | [8] | [7] | Aromatase (Homo sapiens)

O=C(Nc1ccc(Cl)c(Cl)c1)c1cc(Cl)cc(Cl)c1O
inactive: [3] | [7]
active: [1] 4.86 µM | [2] 2.17 µM | [8] 2.45 µM | [4] 0.436 µM [inconclusive] | [6] 4.86 µM | Aromatase (Homo sapiens) 6.11 µM

CC1=C(/C=C/C(C)=C/C=C/C(C)=C/C(=O)Nc2ccc(O)cc2)C(C)(C)CCC1
active: [1] 6.68 µM and 8.85 µM | [2] 5.96 µM and 7.89 µM | [9] 6.01 µM [inhibitor] | [7] 16.8 µM and 62.7 µM | Aromatase (Homo sapiens) 13.3 µM and 28 µM
inactive: [3] | [4]

CC(=O)Nc1ccc(O)cc1
inactive: [1] | [2] | [3] | [8] | [7] | Aromatase (Homo sapiens)

CCN=C1C=CC(=C(c2ccc(N(CC)CC)cc2)c2ccc(N(CC)CC)cc2)c2ccccc21
active: [1] 0.542 µM | [2] 0.121 µM | [9] 38.7 µM [cytotoxic] | [8] 19.4 µM | [6] 0.136 µM | [7] 30.5 µM | Aromatase (Homo sapiens) 0.216 µM
inactive: [3]

C=CC(=O)OCC(O)COc1ccccc1 (stereo not given)
active: [1] 54.5 µM | [2] 48.6 µM | Aromatase (Homo sapiens) 68.6 µM
not listed: [6] | [9]
inactive: all other assays above

CCN1CCN(c2cc(-c3ccc(F)cc3)c3c(n2)CCCCCC3)CC1
active: [1] 13.3 µM | [2] 18.8 µM
inactive: [3] | [8] | Aromatase (Homo sapiens)

N[C@@H](CSSC[C@H](N)C(=O)O)C(=O)O
inactive: [1] | [2] | [3] | [8] | [7] | Aromatase (Homo sapiens)

CCCCCCOc1cc(C)c(O)c(C)c1C
active: [1] 49.2 µM | [2] 55.1 µM | Aromatase (Homo sapiens) 43.8 µM
not listed: [6] | [9]
inactive: all other assays above

C/C=C/C=N/NC(=O)c1ccncc1
inactive: [1] | [2] | [3] | [8] | [7] | Aromatase (Homo sapiens)

COC(=O)NCCC[Si](OC)(OC)OC
inactive: [1] | [2] | [3] | [8] | [7] | Aromatase (Homo sapiens)

C[C@@]12C(=O)OC(=O)[C@]1(C)C1CCC2O1
inactive: [3] | [4]
active: [1] 2.27 µM | [2] 2.02 µM | [9] 4.06 µM [inconclusive]

CC(C)(c1cc(Br)c(OCCO)c(Br)c1)c1cc(Br)c(OCCO)c(Br)c1
active: [1] 47.5 µM | [2] 9.47 µM
inactive: [3] | [4]

SCCCCCCCCS
inactive: [1] | [2] | [3] | [8] | [7] | Aromatase (Homo sapiens)

CCCCCCCCCCCCOC(=O)c1cc(O)c(O)c(O)c1
inactive: [3]
active: [1] 3.05 µM and 2.43 µM | [2] 2.72 µM and 1.93 µM | [9] 19.4 µM [inconclusive] | [8] 49 µM | Aromatase (Homo sapiens) 30.5 µM and 27.3 µM

From PubChem BioAssay (Tox21)
